Measured values from ChEMBL document CHEMBL1961873, “Compounds: GSK PKIS; Assays: Nanosyn kinase panel” (2012).

These molecules were tested against Tyrosine-protein kinase Fer (Homo sapiens) (UniProt P16591). Details: at 1 µM.
Tyrosine-protein kinase Fer (Homo sapiens), sequence (P16591 whole entry, looked up): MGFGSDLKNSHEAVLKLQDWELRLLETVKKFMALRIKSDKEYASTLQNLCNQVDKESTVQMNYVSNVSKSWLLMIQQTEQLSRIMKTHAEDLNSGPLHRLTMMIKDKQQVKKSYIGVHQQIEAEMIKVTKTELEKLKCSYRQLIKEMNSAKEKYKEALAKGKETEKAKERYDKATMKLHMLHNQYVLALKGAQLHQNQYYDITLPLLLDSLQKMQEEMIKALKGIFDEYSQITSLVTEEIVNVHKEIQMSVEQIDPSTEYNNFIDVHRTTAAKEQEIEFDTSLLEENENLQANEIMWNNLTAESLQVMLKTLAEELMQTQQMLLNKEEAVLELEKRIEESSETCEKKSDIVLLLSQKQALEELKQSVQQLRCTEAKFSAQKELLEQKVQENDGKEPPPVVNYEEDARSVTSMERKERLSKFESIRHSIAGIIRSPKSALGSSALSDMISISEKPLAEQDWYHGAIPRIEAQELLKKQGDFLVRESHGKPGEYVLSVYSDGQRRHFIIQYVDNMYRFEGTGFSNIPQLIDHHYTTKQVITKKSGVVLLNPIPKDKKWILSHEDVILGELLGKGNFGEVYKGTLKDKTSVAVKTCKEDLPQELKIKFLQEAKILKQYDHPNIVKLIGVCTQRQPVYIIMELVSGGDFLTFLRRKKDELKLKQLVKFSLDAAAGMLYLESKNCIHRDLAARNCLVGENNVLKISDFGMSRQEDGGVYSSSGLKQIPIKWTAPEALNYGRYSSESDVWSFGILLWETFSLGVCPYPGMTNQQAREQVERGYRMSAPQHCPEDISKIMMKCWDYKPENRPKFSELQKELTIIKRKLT

Compound | inhibition [%]
CCn1c(-c2nonc2N)nc2ccc(F)cc21 | 7.92
[O-][S+]1CCN(Cc2ccc(-c3ccc4ncnc(Nc5ccc(OCc6ccccc6)c(Cl)c5)c4c3)o2)CC1 | 4.1
N#Cc1cccc(Nc2nccc(-c3cnn4ncccc34)n2)c1 | 48.9
CS(=O)(=O)CCNCc1nc(-c2ccc3ncnc(Nc4ccc(OCc5cccc(C(F)(F)F)c5)cc4)c3c2)cs1 | 6.92
COC(=O)c1ccc2c(c1)C(=Cc1cc(Br)c(O)c(Br)c1)C(=O)N2 | 7.48
NS(=O)(=O)c1cccc(-c2cc3ccncc3cc2OCc2ccccc2)c1 | 4.16
COc1ccc(-c2nn3ncccc3c2-c2ccnc(Nc3cccc(C(F)(F)F)c3)n2)cc1 | 1.69
Cc1cc(O)cc(C)c1/C=C/c1cncc(C(=O)N(C)C)c1 | 1.61
COc1cc(/C=N/Nc2ncnc3c2cnn3C(C)C)ccc1O | 7.03
CCOc1nccc2c1nc(-c1nonc1N)n2CC | 6.51
Oc1cccc(-c2nc(-c3ccccc3)[nH]c2-c2ccncc2)c1 | 0.53
Nc1nccc(C#Cc2cncnc2Nc2ccc(OCc3cccc(F)c3)c(Cl)c2)n1 | 3.48
Cc1ccc2c(-c3ccnc(Nc4ccc5c(c4)OCCO5)n3)c(-c3ccc(C(F)(F)F)cc3)nn2n1 | -0.37
CS(=O)(=O)Nc1cccc(-c2ccc3c(NC(=O)C4CC4)n[nH]c3c2)c1 | 0.02
Cc1cc(-c2ccccn2)cc(C)c1/C=C/c1cncc(-c2nn[nH]n2)c1 | 2.12
CN(C)CCCn1c(-c2nonc2N)nc2cnccc21 | 3.54
Cc1cc(Cl)cc2c1NC(=O)C2=NNc1ccc(S(N)(=O)=O)cc1 | 5.08

Compound | inhibition [%]
CN(c1ccc(NC(=O)Nc2ccc(OC(F)(F)F)cc2)cc1)c1ccnc(Nc2cccc(S(N)(=O)=O)c2)n1 | 60.4
COc1cc2ncn(-c3cc(OCc4ccccc4S(C)(=O)=O)c(C#N)s3)c2cc1OC | 10.3
Cc1ccc(O)cc1Nc1ccnc2ccc(S(C)(=O)=O)cc12 | 18.5
CN1CCN(C(=O)c2ccc(NC(=O)Nc3ccc(N(C)c4ccnc(Nc5ccc(CS(C)(=O)=O)cc5)n4)cc3)cc2)CC1 | 63.9
COC(=O)Nc1nc2cc(Oc3ccc(NC(=O)Nc4cccc(Br)c4)cc3)ccc2[nH]1 | 4.33
NS(=O)(=O)c1ccc(N/N=C2\C(=O)Nc3ccc(Cl)cc32)cc1 | 7.24
Cc1nc(-c2ccccc2)n2nc(NCCCN3CCOCC3)ncc12 | 2.98
COc1cc(Nc2nccc(-c3cnn4ncccc34)n2)cc(OC)c1 | 58.6
NS(=O)(=O)c1cccc(Nc2cc(-c3ccc(F)cc3)n[nH]2)c1 | 6.71
COc1ccc2ncnc(Nc3ccc(OCc4ccccc4)cc3)c2c1 | 4.76
Cc1ccc2c(c1)/C(=N/Nc1ccc(S(N)(=O)=O)cc1)C(=O)N2 | 0.29
Cc1ccc(C(=O)NC2CC2)cc1-c1ccc2[nH]ncc2c1 | 0.05
NS(=O)(=O)c1ccc(NC=C2C(=O)Nc3ccc4ncsc4c32)cc1 | 27.7
CCS(=O)(=O)c1ccc(OC)c(Nc2ncc(-c3cccc(OC)c3)o2)c1 | 3.8
c1ccc(Cc2nc3ccc(Nc4ncnc5ccccc45)cc3[nH]2)cc1 | 6.1
NC(=O)c1cccc(Nc2nccc(Nc3cccc(F)c3)n2)c1 | 14.6
CCCN1CCCC(c2ccc(Nc3nc(Nc4cc(F)ccc4C(N)=O)c4cc[nH]c4n3)c(OC)c2)C1 (stereo not drawn) | 84.4

The molecules below were run against Tyrosine-protein kinase Fes/Fps (Homo sapiens) (UniProt P07332). Details: at 0.1 µM.
Tyrosine-protein kinase Fes/Fps (Homo sapiens), sequence (P07332 whole entry): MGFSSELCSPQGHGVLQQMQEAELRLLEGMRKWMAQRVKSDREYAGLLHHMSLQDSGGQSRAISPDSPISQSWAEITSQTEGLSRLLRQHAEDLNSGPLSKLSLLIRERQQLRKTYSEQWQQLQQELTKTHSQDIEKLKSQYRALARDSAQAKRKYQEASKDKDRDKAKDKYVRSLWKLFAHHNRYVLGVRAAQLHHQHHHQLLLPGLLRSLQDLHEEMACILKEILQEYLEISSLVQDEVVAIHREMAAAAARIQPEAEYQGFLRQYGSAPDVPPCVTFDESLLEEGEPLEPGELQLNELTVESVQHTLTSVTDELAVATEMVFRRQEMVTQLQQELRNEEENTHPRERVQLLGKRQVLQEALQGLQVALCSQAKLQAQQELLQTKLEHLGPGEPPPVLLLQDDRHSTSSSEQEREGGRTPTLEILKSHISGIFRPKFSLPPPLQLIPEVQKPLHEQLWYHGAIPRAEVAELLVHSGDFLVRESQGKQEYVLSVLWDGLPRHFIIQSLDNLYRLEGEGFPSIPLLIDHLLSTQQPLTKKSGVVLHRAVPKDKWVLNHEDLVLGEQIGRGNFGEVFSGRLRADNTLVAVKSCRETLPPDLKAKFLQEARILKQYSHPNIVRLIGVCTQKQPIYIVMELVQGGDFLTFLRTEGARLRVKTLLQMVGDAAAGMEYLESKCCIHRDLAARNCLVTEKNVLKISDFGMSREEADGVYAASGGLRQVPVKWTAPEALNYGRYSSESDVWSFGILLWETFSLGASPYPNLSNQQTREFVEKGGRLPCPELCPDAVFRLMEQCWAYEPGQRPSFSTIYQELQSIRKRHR

Compound | inhibition [%]
CCn1c(-c2nonc2N)nc2ccc(F)cc21 | 2.98
[O-][S+]1CCN(Cc2ccc(-c3ccc4ncnc(Nc5ccc(OCc6ccccc6)c(Cl)c5)c4c3)o2)CC1 | 1.31
N#Cc1cccc(Nc2nccc(-c3cnn4ncccc34)n2)c1 | 7.07
CS(=O)(=O)CCNCc1nc(-c2ccc3ncnc(Nc4ccc(OCc5cccc(C(F)(F)F)c5)cc4)c3c2)cs1 | 1.48
COC(=O)c1ccc2c(c1)C(=Cc1cc(Br)c(O)c(Br)c1)C(=O)N2 | 3.27
NS(=O)(=O)c1cccc(-c2cc3ccncc3cc2OCc2ccccc2)c1 | 4.25
COc1ccc(-c2nn3ncccc3c2-c2ccnc(Nc3cccc(C(F)(F)F)c3)n2)cc1 | 3.15
Cc1cc(O)cc(C)c1/C=C/c1cncc(C(=O)N(C)C)c1 | 1.75
COc1cc(/C=N/Nc2ncnc3c2cnn3C(C)C)ccc1O | 1.26
CCOc1nccc2c1nc(-c1nonc1N)n2CC | 2.51
Oc1cccc(-c2nc(-c3ccccc3)[nH]c2-c2ccncc2)c1 | 2.34
Nc1nccc(C#Cc2cncnc2Nc2ccc(OCc3cccc(F)c3)c(Cl)c2)n1 | 3.46
Cc1ccc2c(-c3ccnc(Nc4ccc5c(c4)OCCO5)n3)c(-c3ccc(C(F)(F)F)cc3)nn2n1 | 0.95
CS(=O)(=O)Nc1cccc(-c2ccc3c(NC(=O)C4CC4)n[nH]c3c2)c1 | 0.9
Cc1cc(-c2ccccn2)cc(C)c1/C=C/c1cncc(-c2nn[nH]n2)c1 | 3.53
CN(C)CCCn1c(-c2nonc2N)nc2cnccc21 | 2.93
Cc1cc(Cl)cc2c1NC(=O)C2=NNc1ccc(S(N)(=O)=O)cc1 | 0.93

Compound | inhibition [%]
CN(c1ccc(NC(=O)Nc2ccc(OC(F)(F)F)cc2)cc1)c1ccnc(Nc2cccc(S(N)(=O)=O)c2)n1 | 4.7
COc1cc2ncn(-c3cc(OCc4ccccc4S(C)(=O)=O)c(C#N)s3)c2cc1OC | 2.71
Cc1ccc(O)cc1Nc1ccnc2ccc(S(C)(=O)=O)cc12 | 8.11
CN1CCN(C(=O)c2ccc(NC(=O)Nc3ccc(N(C)c4ccnc(Nc5ccc(CS(C)(=O)=O)cc5)n4)cc3)cc2)CC1 | 7.35
COC(=O)Nc1nc2cc(Oc3ccc(NC(=O)Nc4cccc(Br)c4)cc3)ccc2[nH]1 | 1.77
NS(=O)(=O)c1ccc(N/N=C2\C(=O)Nc3ccc(Cl)cc32)cc1 | 2.52
Cc1nc(-c2ccccc2)n2nc(NCCCN3CCOCC3)ncc12 | 2.16
COc1cc(Nc2nccc(-c3cnn4ncccc34)n2)cc(OC)c1 | 10.7
NS(=O)(=O)c1cccc(Nc2cc(-c3ccc(F)cc3)n[nH]2)c1 | 2.34
COc1ccc2ncnc(Nc3ccc(OCc4ccccc4)cc3)c2c1 | 0.67
Cc1ccc2c(c1)/C(=N/Nc1ccc(S(N)(=O)=O)cc1)C(=O)N2 | -0.01
Cc1ccc(C(=O)NC2CC2)cc1-c1ccc2[nH]ncc2c1 | -3.18
NS(=O)(=O)c1ccc(NC=C2C(=O)Nc3ccc4ncsc4c32)cc1 | 12.3
CCS(=O)(=O)c1ccc(OC)c(Nc2ncc(-c3cccc(OC)c3)o2)c1 | 1.8
c1ccc(Cc2nc3ccc(Nc4ncnc5ccccc45)cc3[nH]2)cc1 | 1.75
NC(=O)c1cccc(Nc2nccc(Nc3cccc(F)c3)n2)c1 | 1.24
CCCN1CCCC(c2ccc(Nc3nc(Nc4cc(F)ccc4C(N)=O)c4cc[nH]c4n3)c(OC)c2)C1 (stereo not drawn) | 61.4
